Test results taken from PubChem BioAssay AID1159580 (chemical genetic matrix, 2015).
Where “and” joins values, the source holds several entries; their conditions need not be identical. Identical values can stand only once. Among all 5,500 compounds or so, about 2,000 (36%) were called active. About 18% were inconclusive and are not listed. Rule as the data show it: active = normalized growth mostly below about 0.91 (no sharp cut-off); inconclusive = no clear call, values can overlap the other calls; inactive = mostly above about 0.92. This is one part of the list.

Experiment: chemical genetic growth profiling, strain panel (AID 1159580);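 also: tested at 20 µM; growth read once vehicle control cultures reached saturation at 30 °C; 1 = growth at the plate median or of vehicle wells; lower values mean less growth of the strain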
Details: S. cerevisiae deletion strains, growth OD

Measured: normalized growth

O=c1cc(-c2ccc(O)cc2)oc2cc(O[C@@H]3O[C@H](CO)[C@@H](O)[C@H](O)[C@H]3O[C@@H]3OC[C@](O)(CO)[C@H]3O)cc(O)c12
inactive: locus YAL013W, strain DEP1, stronger effect = lower value 1.01 | locus YAL021C, strain ccr4, stronger effect = lower value 0.998 | locus YAL026C, strain drs2, stronger effect = lower value 1 | locus YAL030W, strain snc1, stronger effect = lower value 1 | locus YBL061C, strain skt5, stronger effect = lower value 1.02 | locus YBR009C, strain hhf1, stronger effect = lower value 1.01 | locus YBR021W, strain FUR4, stronger effect = lower value 0.99 | locus YBR023C, strain chs3, stronger effect = lower value 1.01 | locus YBR171W, strain sec66, stronger effect = lower value 0.982 | locus YBR229C, strain ROT2, stronger effect = lower value 1.01 | locus YBR231C, strain swc5, stronger effect = lower value 1.01 | locus YBR279W, strain paf1, stronger effect = lower value 1.01 | locus YCL011C, strain gbp2, stronger effect = lower value 1.01 | locus YCL016C, strain dcc1, stronger effect = lower value 1 | locus YCL029C, strain bik1, stronger effect = lower value 0.985 | locus YCL061C, strain MRC1, stronger effect = lower value 1.01 | locus YCL069W, strain vba3, stronger effect = lower value 0.994 | locus YCR088W, strain abp1, stronger effect = lower value 0.998 | locus YDL005C, strain med2, stronger effect = lower value 1 | locus YDL035C, strain GPR1, stronger effect = lower value 1.01 | locus YDL040C, strain nat1, stronger effect = lower value 0.997 | locus YDL074C, strain BRE1, stronger effect = lower value 1.02 | locus YDL101C, strain DUN1, stronger effect = lower value 1.02 | locus YDL134C, strain PPH21, stronger effect = lower value 1.03 | locus YDL185W, strain tfp1, stronger effect = lower value 0.981 | locus YDL192W, strain arf1, stronger effect = lower value 0.998 | locus YDR001C, strain nth1, stronger effect = lower value 1 | locus YDR069C, strain doa4, stronger effect = lower value 1.01 | locus YDR101C, strain arx1, stronger effect = lower value 0.963 | locus YDR137W, strain rgp1, stronger effect = lower value 1.01 | locus YDR159W, strain sac3, stronger effect = lower value 1.01 | locus YDR162C, strain NBP2, stronger effect = lower value 1.03 | locus YDR195W, strain ref2 0.991 | locus YDR297W, strain sur2, stronger effect = lower value 1.01 | locus YDR318W, strain mcm21, stronger effect = lower value 1.01 | locus YDR334W, strain swr1, stronger effect = lower value 1.01 | locus YDR335W, strain msn5, stronger effect = lower value 1.01 | locus YDR388W, stronger effect = lower value 0.981 | locus YDR392W, strain spt3, stronger effect = lower value 1.01 | locus YDR502C, strain sam2, stronger effect = lower value 0.993 | locus YEL003W, strain gim4, stronger effect = lower value 1.01 | locus YEL037C, strain rad23, stronger effect = lower value 0.999 | locus YEL061C, strain CIN8 (second series), stronger effect = lower value 1 | locus YEL061C, strain CIN8, stronger effect = lower value 1.01 | locus YER015W, strain faa2, stronger effect = lower value 1.01 | locus YER016W, strain bim1, stronger effect = lower value 1.01 | locus YER110C, stronger effect = lower value 0.984 | locus YER111C, strain swi4, stronger effect = lower value 1 | locus YER155C, strain BEM2 (second series), stronger effect = lower value 1.02 | locus YER155C, strain BEM2, stronger effect = lower value 1.01 | locus YER167W, strain BCK2, stronger effect = lower value 1.01 | locus YFR010W, strain ubp6, stronger effect = lower value 1.02 | locus YGL078C, strain dbp3, stronger effect = lower value 0.997 | locus YGL086W, strain mad1, stronger effect = lower value 0.984 | locus YGL167C, strain pmr1, stronger effect = lower value 1.01 | locus YGL173C, strain kem1, stronger effect = lower value 1.02 | locus YGL227W, strain vid30, stronger effect = lower value 0.994 | locus YGL240W, strain doc1, stronger effect = lower value 1.01 | locus YGL248W, strain PDE1, stronger effect = lower value 1.05 | locus YGL253W, strain hxk2, stronger effect = lower value 0.998 | locus YGR135W, strain pre9, stronger effect = lower value 0.989 | locus YGR252W, strain gcn5, stronger effect = lower value 1.04 | locus YHR013C, strain ard1, stronger effect = lower value 0.988 | locus YHR027C, strain rpn1, stronger effect = lower value 1.01 | locus YHR030C, strain SLT2, stronger effect = lower value 1.01 and 0.992 | locus YHR079C, strain IRE1 (second series), stronger effect = lower value 0.982 | locus YHR079C, strain IRE1, stronger effect = lower value 0.983 | locus YHR094C, strain hxt1, stronger effect = lower value 0.984 | locus YHR129C, strain ARP1, stronger effect = lower value 1.01 | locus YHR142W, strain chs7, stronger effect = lower value 1.01 | locus YHR200W, strain rpn10, stronger effect = lower value 0.995 | locus YIL066C, strain RNR3, stronger effect = lower value 1.02 | locus YIL073C, strain SPO22, stronger effect = lower value 1.01 | locus YIL125W, strain kgd1, stronger effect = lower value 0.989 | locus YIR030C, strain dcg1, stronger effect = lower value 1 | locus YJL092W, strain hpr5, stronger effect = lower value 1 | locus YJL095W, strain BCK1 (second series), stronger effect = lower value 1.01 | locus YJL095W, strain BCK1, stronger effect = lower value 1.06 and 1.01 | locus YJL115W, strain asf1, stronger effect = lower value 0.99 | locus YJL129C, strain trk1, stronger effect = lower value 0.998 | locus YJL134W, strain LCB3, stronger effect = lower value 1.01 | locus YJL154C, strain vps35, stronger effect = lower value 1 | locus YJL164C, strain tpk1, stronger effect = lower value 1.02 | locus YJL166W, strain qcr8, stronger effect = lower value 1.01 | locus YJL168C, strain set2, stronger effect = lower value 0.994 | locus YJL187C, strain SWE1 (second series), stronger effect = lower value 1.02 | locus YJL187C, strain SWE1, stronger effect = lower value 1.01 | locus YJR043C, strain POL32, stronger effect = lower value 1.03 | locus YJR066W, strain TOR1, stronger effect = lower value 0.982
